# An excerpt weighted towards active compounds, which were near 7.3% of everything screened.
# Luc counter – blocks Kinase-Glo luciferase, a counter-screen artifact; Kinase-Glo luciferase, ATP luminescence, 8 min; Potency, µM (titrated, usually from 38.3 µM), for inactives: top-dose activity change, negative = inhibition, actives largely listed as inhibitors; hit rate 0.28% among 200,000; also: % is scaled to controls: 0 for no effect and ±100 for the full control effect; nearly all actives have a fitted effect of over 60% in size
#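 Kinase-Glo luciferase light output from ATP and luciferin was measured with 10 uM ATP, within the enzyme's linear range. Buffer: 50 mM imidazole pH 7.2, 50 mM KCl, 7 mM MgCl2, 0.01% Tween 20, 0.05% BSA; luminescence read after 8 min at ambient temperature.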
# ELG1 genotox – induces genotoxicity in HEK293T cells with luciferase-tagged ELG1. hit rate 1.3% among 330,000. HEK293T ELG1-luciferase reporter, luminescence, 16 h. Potency, µM (doses to about 46 µM), without a hit: at the top dose activity change, positive = activation, usual class: activators. AID 504466; also: % of control where 0% means no effect; nearly all actives have a fitted effect of over 60% in size
#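 DMSO vehicle served as control against compound-treated ELG1-luciferase HEK293T cells; exposure lasted 16 hr at 37 °C and 5% CO2, followed by ONE-Glo luminescence detection after 30 min.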
# FLuc counter – inhibits or activates purified firefly luciferase, miR-21 counter-screen | hit rate 6.9% among 360,000 | AID 588342 | purified FLuc, Km substrates, luminescence inhibition | P08659 | Potency, µM (doses to about 57.5 µM), inactives show top-dose activity change, negative = inhibition, usual class: inhibitors;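 also: plate controls were vehicle for no effect and reference inhibitor for full effect; nearly all actives have a fitted effect of over 55% in size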
# Target sequence (P08659 whole entry, looked up): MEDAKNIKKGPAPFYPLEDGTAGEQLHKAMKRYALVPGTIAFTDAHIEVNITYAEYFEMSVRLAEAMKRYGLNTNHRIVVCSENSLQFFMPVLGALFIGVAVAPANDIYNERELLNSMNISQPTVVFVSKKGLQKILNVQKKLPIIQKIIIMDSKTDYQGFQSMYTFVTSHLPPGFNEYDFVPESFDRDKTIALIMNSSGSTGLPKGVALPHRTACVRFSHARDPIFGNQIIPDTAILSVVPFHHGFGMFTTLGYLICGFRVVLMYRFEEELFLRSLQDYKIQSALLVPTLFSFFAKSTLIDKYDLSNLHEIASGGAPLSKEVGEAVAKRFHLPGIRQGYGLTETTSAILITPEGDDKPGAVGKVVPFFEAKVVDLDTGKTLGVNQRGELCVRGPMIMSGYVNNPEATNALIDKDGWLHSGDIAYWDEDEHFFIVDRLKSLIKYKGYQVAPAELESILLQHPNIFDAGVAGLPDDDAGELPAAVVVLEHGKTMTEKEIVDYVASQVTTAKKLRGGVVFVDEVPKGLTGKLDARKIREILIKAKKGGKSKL
#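 Purified P. pyralis luciferase, 10 nM final, with Km-level 10 uM D-luciferin and 10 uM ATP in 50 mM Tris acetate pH 7.5, 10 mM Mg acetate, 0.01% Tween-20, 0.05% BSA; 6-point qHTS titration about 60 µM downward; luminescence read.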
# Rab9 promoter act – Rab9 promoter activation. Huh7 Rab9 promoter-luciferase reporter, luminescence, 24 h. Potency, µM (top dose mostly 9.22 µM), inactives show at the highest dose activation, negative = inhibition, actives largely listed as activators. hit rate 2.8% among 320,000. AID 485297; also: % of control where 0% means no effect; nearly all actives have a fitted effect of over 60% in size
#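 Stable Rab9-luc Huh7, 1500 cells/well, 2 h settle; cmpd in DMSO, 24 h, 37 °C/5% CO2; luciferase reagent 10 min RT; luminescence.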
# NPC1 prom act – activates the NPC1 promoter; Huh7 NPC1 promoter luciferase reporter, 24 h; Potency, µM (top dose mostly 9.22 µM), for inactives: at the highest dose activation, hits mostly activators; hit rate 2.4% among 320,000; AID 485313; also: % of control where 0% means no effect; nearly all actives have a fitted effect of over 60% in size
#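 Luciferase expression driven by the NPC1 promoter was measured in stably transfected Huh7 cells after a 24 h compound incubation, using a luciferase reagent and a luminescence read.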
# SMN2 splice up – increases expression of the SMN2 splice variant | hit rate 2.8% among 210,000 | Potency, µM (doses to about 46.1 µM), inactives show at the highest dose activity change, positive = activation, most hits filed as activators | HEK293 SMN2-luciferase splicing reporter, luminescence, 30-36 h; also: % of control where 0% means no effect; nearly all actives have a fitted effect of over 55% in size
#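 HEK293 cells carry an SMN2 minigene-luciferase reporter in which exon 7 inclusion puts luciferase in frame. Cells were seeded at 2000 cells/well, attached for 10-12 hours, then exposed to compounds for 30-36 hours at 37C before ONE-Glo luminescence.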
# The depositor's hits bear a star; u = inconclusive; x = no result shown; [ ] = dose if it differs, or a comment. Calls follow the shape of the dose curve; as a rule, active = well fitted curve in the direction sought with a large enough effect; inconclusive = small, poorly fitted or top-dose-only effect, or another doubt; inactive = no such curve, though single readings can be large; an effect the other way counts as inactive or inconclusive. Potency is read from the fitted curve at half-maximal effect.
SMILES,Luc counter,ELG1 genotox,FLuc counter,Rab9 promoter act,NPC1 prom act,SMN2 splice up
COc1cccc(CN(C)C(=O)c2cc(COc3ccc4ncccc4c3)on2)c1,2%,-12%,-14%,-56%,-27%,x
Fc1ccc(Nc2nc3ccccc3s2)cc1,0%,u,7.6µM*,2.5µM*,u,13µM*
CC(C)(C)C(=O)Nc1sc(-c2ccccc2)cc1C(=O)O,x,15%,11µM*,3.2µM*,4.5µM*,x
COc1ccc2oc3ccc(OC)cc3c(=O)c2c1,-9%,u,3µM*,2.8µM*,3.2µM*,u
Cc1ccccc1OCCN1C(=O)c2ccccc2C1=O,0%,u,19µM*,u,u,10%
Oc1cccc(Nc2nc(O)c(/C=C3\C=Nc4ccccc43)s2)c1,x,u,21µM*,7%,3%,x
O=C(Cn1cnc2ccccc21)N/N=C/c1ccccc1,4%,0%,-3%,-5%,-2%,7%
CC(C)C(=O)Nc1ccc(-c2csc(-c3ccccc3)n2)cc1,-4%,22%,u,u,2.2µM*,u
CCOc1ccc(NC(=O)CNc2ccc(C)cc2Cl)cc1,2%,2%,9.5µM*,-5%,-1%,-8%
O=C(c1cc(-c2cccc(O)c2)on1)N1CCOCC1,-13%,2.9µM*,6.7µM*,u,u,u
Cc1ccc(C(=O)CNc2ccccc2C)cc1,-5%,u,6µM*,24%,17%,-3%
c1ccc(N2CCN(c3ncccn3)CC2)cc1,2%,6%,-13%,24%,5%,23%
COc1ccc(C(=O)COC(=O)C(C(C)C)N2C(=O)C3C4C=CC(C4)C3C2=O)cc1 (stereo not drawn),-5%,-3%,19µM*,-2%,1%,u
C#CCOc1ccc2ccccc2c1/C=C(/C#N)c1ccc(C(=O)O)cc1,x,2%,-8%,6%,0%,x
O=C(Oc1ccc(-c2ccccc2)cc1)C1C2CCCCC21 (stereo not drawn),2%,17%,4.8µM*,-5%,-4%,5%
COc1ccccc1OCC(=O)Nc1ccc2c(c1)C(=O)N(CC1CCCO1)C2=O (stereo not drawn),2%,-5%,-5%,-4%,-1%,0%
COc1ccc(/C=C/C(=O)NC(=S)N2CCOCC2)cc1,x,u,11µM*,1.6µM*,3.5µM*,x
O=C(Nc1ccc(Cl)cc1)Nc1nnc(SCc2ccc(Cl)cc2)s1,-1%,-1%,4%,-13%,-1%,-14%
CN(C)c1ccc(C(=O)Nc2nc3c(s2)CCCC3)cc1,u,u,0.24µM*,0.32µM*,0.45µM*,0.63µM*
O=C(CSc1nnc(NC(=O)c2ccco2)s1)Nc1ccc2c(c1)OCCO2,-3%,13%,13µM*,0%,9%,6%
COC(=O)c1c(-c2ccc(OC)cc2)sc2cc3c(cc12)OCO3,x,u,9.5µM*,1%,u,x
O=C(Cc1ccc(Br)cc1)NNC(=O)Nc1ccc(Cl)cc1,0%,2%,5%,-5%,-4%,-6%
Cc1ccccc1C(=O)c1c[nH]c(C(=O)N2CCN(c3ccccc3F)CC2)c1,-1%,-3%,-11%,-7%,-2%,-8%
N#C/C(=C\c1ccc[nH]1)C(=O)c1ccccc1,x,18%,17µM*,4%,-1%,x
O=C(Nc1ccncc1)c1cc(-c2cccc(Br)c2)nc2ccccc12,x,-18%,-27%,-7%,3%,x
SMILES,Luc counter,ELG1 genotox,FLuc counter,Rab9 promoter act,NPC1 prom act,SMN2 splice up
Cc1ccc(NC(=O)c2oc3ccc4c(c3c2C)C(=O)CC(C)(C)O4)c(C)c1,x,x,4.3µM*,x,x,x
COc1ccc(NC(=O)c2ccc3ncsc3c2)c2ccccc12,x,1%,-14%,14%,12%,x
COc1ccc(NC(=O)c2c(C)nn(-c3ccccc3)c2Cl)cc1,x,3%,u,16%,22%,x
Cc1ccc(/C=N/NC(=O)Cc2cccn2C)cc1,x,16%,u,u,26%,x
Cc1ccc(-c2csc(NC(=O)c3ccco3)n2)cc1C,x,u,8.5µM*,4µM*,2.2µM*,x
N#C/C(=C/c1ccc(N2CCOCC2)o1)c1nc2ccccc2[nH]1,-19%,2.3µM*,0.54µM*,1µM*,3.5µM*,2µM*
O=C(O)c1ccc(N/N=C/c2c[nH]c3ccccc23)cc1,x,u,0.43µM*,-5%,-9%,x
O=C(OCCN1CCOCC1)c1ccc(Cl)cc1Cl,x,9%,24µM*,-1%,1%,x
Cc1cccc(NC(=S)NNC(=O)c2csc(C)c2)c1,-2%,14%,8.5µM*,u,14%,x
NS(=O)(=O)c1ccc(-n2ncc3c(=O)[nH]c(SCC(=O)Nc4nccs4)nc32)cc1,1%,1%,-2%,0%,0%,-2%
O=C(/C=C/c1ccccc1Cl)N1CCN(c2ncccn2)CC1,4%,1%,u,-6%,-2%,-7%
O=C(CSC1=NCCS1)Nc1cccc2ccccc12,3%,-5%,-19%,10%,0%,3%
CCOC(=O)C1=C(CC)Nc2ccccc2N=C1NC(=O)c1ccc(S(=O)(=O)N2CCCC2)cc1,-2%,-9%,-2%,1%,-5%,-4%
COc1ccccc1/C=C1/C(=O)N(c2ccccc2)N=C1C,x,0%,27µM*,0%,-1%,x
CCOc1ccc(OCC)c(NC(=O)c2cc(-c3cccs3)nc3ccccc23)c1,x,x,-3%,x,x,7%
CN1CCCC1CCNS(=O)(=O)c1ccc(Br)cc1 (stereo not drawn),2%,-6%,3%,-8%,-8%,-2%
CC(C)(C)c1cc(NC(=O)COC(=O)C2CC2)n(-c2ccccc2)n1,-4%,-2%,1%,2%,0%,13%
N#CCCN(C(=O)COC(=O)CNC(=O)c1ccc(-c2ccccc2)cc1)c1ccc(F)cc1,x,2%,24µM*,3%,-7%,x
S=c1[nH]nc(-c2cccs2)n1/N=C/c1cn(-c2ccccc2)nc1-c1cccs1,x,u,0.67µM*,u,u,x
CC(=O)c1ccc(N2CCN(C(=O)c3cc4c(s3)CCCC4)CC2)cc1,-3%,14%,24µM*,17%,5%,11%
Cc1nc(NC(=O)c2ccc(Cl)cc2)sc1Cc1ccc2c(c1)OCO2,-3%,8%,u,-13%,-17%,-22%
CCN(CC)S(=O)(=O)c1ccc2c(c1)nc(SCC(=O)N1CCCCCC1)n2-c1ccc(OC)cc1,-4%,-1%,5%,-4%,-4%,10%
CCCC(=O)Nc1cccc(-c2cn3cccnc3n2)c1,0%,9%,-19%,-4%,4%,7%

# Screening results deposited in PubChem BioAssay by National Center for Advancing Translational Sciences (NCATS).
